The record followed here is PubChem BioAssay AID1814 (Broad Institute, 2009).

Screen size: about 300,000 compounds; about 22,000 (7.3%) were called active. About 2% were inconclusive and are not listed. Shown is part of a subset that was picked to be rich in actives. Values without a mark were called inactive. No stated cut-off is given here; in the data, active means activity score below about -60%; inconclusive means mostly about -28% to -61%; inactive means positive scores.

The nature of the experiment: Activators working through SNCA 5'UTR binding (MLPCN) (AID 1814). The following applies: alpha-synuclein 5'UTR reporter, activators screen; hits give low values; tested at 7.5 µM.
Turning to `CCCNC(=O)c1c(Cl)cnn1-c1ccc(C)cc1`, the activity score was -137% (active). For `O=C(Nc1ccc2c(c1)OCCO2)c1cnccn1` the value was -68.9% (active); for `O=C(c1ccc2ccccc2n1)N1CCN(c2ccccc2Cl)CC1`, -142% (active). With `Clc1ccc(-c2csc(-c3ccncc3)n2)cc1` the figure was -135% (active). In the case of `S=C(NCCc1ccccc1)N1CCCCC1`, the activity score is -106% (active). For `Cc1cccc(NC(=O)COc2ccc(Br)cc2C)n1` the value was -210% (active). With `CCOc1ccc2[nH]c3nc(SCC(=O)NC4CCCC4)nnc3c2c1` the figure was -73.1% (active).

On to `O=c1c(-c2ccccc2)coc2cc(O)ccc12`, for which the activity score is -128% (active). For `COc1ccc(C(C#N)Nc2ccc(C)cc2)cc1` (stereo not drawn) the value was -61.8% (active); for `Cc1csc(NC(=O)CSc2nnc(-c3cccnc3)o2)n1`, -101% (active); for `Cc1ccccc1OCC(=O)Nc1ccc2c(c1)ncn2C`, -256% (active). Turning to `N#CC(=C1CCCC1)c1nc(-c2ccc(Cl)cc2)cs1`, the activity score was -189% (active). For `Cc1ncc(CC(=O)n2cc(C(=O)c3cc(Cl)ccc3O)cn2)s1` the value was -71% (active); for `N/C(=N\OC(=O)CCC1CCCCC1)c1ccccn1`, -180% (active); for `COc1cc(CN2CCC(C(N)=O)CC2)ccc1OCc1ccccc1`, -111% (active). Turning to `COc1ccc(/C=N/Nc2ncnc3sc4c(c23)CCCC4)cc1O`, the activity score is -197% (active). With `COc1cccc(C(=O)NNC(=O)c2cccc(F)c2)c1` the figure was -79.5% (active); with `C=CCN(CC=C)S(=O)(=O)c1ccc(C(=O)Nc2sc3c(c2C(N)=O)CCCCC3)cc1`, -70.1% (active); with `CCOc1ccc(C(=O)Nc2nccs2)cc1[N+](=O)[O-]`, -123% (active). With `Cc1cccc(CS(=O)(=O)c2ncc(Cl)c(C(=O)Nc3ccc(F)cc3)n2)c1` the figure was 59.7%; with `O=C(Nc1ccc2nccnc2c1)c1ccco1`, -105% (active); with `O=C(Nc1ccc(Br)cn1)c1ccc([N+](=O)[O-])cc1Cl`, -92.4% (active). With `O=C(Nc1nc2ccc([N+](=O)[O-])cc2s1)c1ccncc1` the figure was -104% (active).

Regarding `CSc1ccccc1NC(=O)c1cnc2sc(C)cn2c1=O`, the activity score was -129% (active). For the compound `CCN1C(=O)/C(=C2\SC(N3CCCCC3)=NC2=O)c2ccccc21`, the activity score was -151% (active). With `COc1ccc(C(=O)Nc2nncs2)c(OC)c1` the figure was -106% (active); with `CC(C)(C)c1ccc(/C=C2\SC(=O)N=C2N)cc1`, -78.7% (active); with `COc1cccc2cc(C(N)=O)/c(=N\NC(=O)c3ccccc3)oc12`, -61.9% (active).

For `CCOC(=O)c1nn(-c2cccc(C)c2)cc1C(=O)c1ccccc1`, the activity score was -90.5% (active). For the compound `CC1CCCCN1S(=O)(=O)c1ccc(C(=O)Nc2nnc(-c3cccs3)o2)cc1` (stereo not drawn), the activity score was 89.9%. With `O=C(Nn1cnc2ccccc2c1=O)c1ccc(F)cc1Cl` the figure was -87.1% (active). For `COc1ccc(OC)c(Nc2nc(-c3ccc(O)c(O)c3)cs2)c1` the value was -158% (active); for `Cc1cccc(NC(=S)NC(=O)c2ccc(Br)o2)c1`, -131% (active). Take `Cc1ccc(C(=O)Nc2nc3ccc(Cl)cc3s2)o1`: the activity score was -183% (active). On to `O=C(Nc1cccnc1Cl)c1cc(-c2ccccc2O)on1`, for which the activity score is -179% (active). With `CN(C)CCCN(C(=O)c1ccc(S(=O)(=O)N2CCCCCC2)cc1)c1nc2ccc(Br)cc2s1` the figure was 75.3%; with `COCn1c(COc2ccccc2)nc2ccccc21`, -65.8% (active); with `NS(=O)(=O)c1ccc(NC(=S)NC(=O)c2cccc(Br)c2)cc1`, -61.6% (active). With `O=C(Nc1ccc(S(=O)(=O)N2CCOCC2)cc1)c1ccc2ncsc2c1` the figure was -76.4% (active); with `Cc1ccc(NC(=O)Nc2cccnc2)cc1`, -97.5% (active); with `O=C(Nc1ccc([N+](=O)[O-])cc1)C1CC12CCC2` (stereo not drawn), -78.2% (active). As to `COC(=O)c1cc(Cl)c(NC(=O)c2ccco2)cc1OC`, the activity score was -96% (active).

On to `O=C(Nc1ccc(Cl)cc1)c1ccsn1`, for which the activity score was -143% (active). For `O=c1oc2ccccc2cc1-c1cn(-c2ccccc2)c(=S)[nH]1` the value was 119%; for `CCc1c(C)c2ccc(OC3CCCCC3=O)cc2oc1=O` (stereo not drawn), -133% (active); for `Cc1nnc(N/N=C/c2ccccn2)[nH]c1=O`, 117%. For `Cc1nc2cc(NCc3cccs3)ccc2n1C` the value was -107% (active). With `Cc1noc(C)c1/C=N/Nc1ccc2ccccc2n1` the figure was -146% (active); with `Cc1c(C(=O)OC(C)C)sc(NC(=O)c2cccnc2)c1C#N`, -80.1% (active).

For `Cc1ccc(-n2nc3cc(Cl)c(NC(=O)c4ccco4)cc3n2)cc1`, the activity score is -179% (active). With `Cc1onc(-c2ccccc2Cl)c1C(=O)N(Cc1ccc(N(C)C)cc1)C(C)C` the figure was 73.1%. For `Clc1cccc(Cl)c1Cn1nnc(-c2cccs2)n1` the value was -162% (active); for `COC(=O)c1ccc(Sc2ccc(F)cc2)c(N)c1`, -107% (active). With `COc1cccc(/C=N/NC(=O)c2[nH]nc3c2CCc2ccccc2-3)c1O` the figure was 76.4%; with `Cc1ccc(SCC(=O)Nc2ccc3c(c2)OCCO3)cc1`, -96.9% (active). On to `C(=N\Nc1ccc2ccccc2n1)/c1ccc2c(c1)OCO2`, for which the activity score was 88.2%. With `COc1ccc(/C=N/Nc2nc3ccccc3c(=O)[nH]2)cc1` the figure was -125% (active); with `CCCCC(=O)Nc1nc(C)c(-c2csc(Nc3ccc(Cl)cc3)n2)s1`, -62.8% (active).

As to `O=C(NC(=S)Nc1ccc(Cl)cc1Cl)C1CC1`, the activity score is -107% (active). For `N#CC1=C(N)Oc2cc(O)ccc2C1C1CCCCC1` (stereo not drawn) the value was -65.6% (active); for `O=C1c2ccccc2C(=O)c2c1cccc2N1CCN(CCO)CC1`, -64.5% (active); for `CCS(=O)(=O)n1nc(-c2ccc(OC)cc2)nc1SC`, -98.6% (active). With `CC(=O)N(C)c1ccc(NC(=O)Nc2cccc3ccccc23)cc1` the figure was -70.7% (active). For `CCCCC(=O)Nc1ccc2c(c1)OCCO2` the value was -102% (active).

For `O=C(c1cnn2ccccc12)N1CCc2ccccc21`, the activity score is -123% (active). As to `CCCCc1ccc(NC(=S)N2CCCC(CO)C2)cc1` (stereo not drawn), the activity score was -107% (active). Turning to `O=C(Nc1cccc([N+](=O)[O-])c1)N1CCc2ccccc2C1`, the activity score is -99.5% (active). For `O=C1N=C(N2CCCC2)S/C1=C\c1cccc(Br)c1` the value was -122% (active).
